Compound activity as filed in PubChem.
Compounds with a hit are over-represented: about 4.2% of the library has one in this group of screens.
tim23-1 inh = tim23-1 yeast growth inhibition; S. cerevisiae tim23-1 growth, BacTiter-Glo luminescence, 24 h; inhibition, % at 20 µM; hit rate 1.3% among 330,000;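 active = growth inhibition of the mutant yeast at or above 50%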;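 also: temperature-sensitive mutant grown at 25 °C; plate controls were DMSO-treated mutant yeast for no effect and medium wells lacking yeast for full effect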
NLRP3 yeast inh = blocks the NALP3 inflammasome reconstituted in yeast. inhibition, % at 10 µM. AID 2825. hit rate 0.39% among 330,000. Yeast reconstituted NLRP3/ASC/caspase-1, beta-gal luminescence, 24 h;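 active = inhibition of 50% or more; inactive = inhibition below 50%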;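 also: plate controls were induced DMSO wells for no effect and uninduced yeast grown without galactose for full effect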
TIM10 inh = TIM10 yeast growth inhibition; inhibition, % at 10 µM; hit rate 1.4% among 330,000; S. cerevisiae TIM10 strain growth, BacTiter-Glo luminescence, 24 h;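 active = inhibition of 40% or more at the single tested concentration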;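 also: wild-type TIM10 isogenic control strain grown at permissive 25 °C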
V-ATPase pHluor = yeast V-ATPase proton transport regulation by pHLuorin; hit rate 0.37% among 350,000; S. cerevisiae, pHLuorin cytosolic pH fluorescence; response, % at 10 µM; in the data active = response mostly above about 7.3%, no sharp cut-off; inactive = mostly below about 5.4%; also: actives read high
tim10-1 inh = tim10-1 yeast growth inhibition; hit rate 2.2% among 330,000; inhibition, % at 20 µM; S. cerevisiae tim10-1 ts strain growth, BacTiter-Glo, 24 h; AID 463190;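 active = inhibition of at least 40%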;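 also: mutant grown at 25 °C; 0% = DMSO wells with yeast and 100% = wells holding no yeast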
NALP1 inh = blocks the NALP1 inflammasome reconstituted in yeast; hit rate 0.61% among 280,000; inhibition, % at 10 µM; S. cerevisiae NALP1/ASC/caspase-1 growth, X-gal OD620, 72 h; in the data active = inhibition mostly above about 24%, no sharp cut-off; inactive = mostly below about 32%
tim10 confirm = TIM10 yeast growth inhibition, confirmed; inhibition, % at 10 µM; S. cerevisiae tim10 strain growth, BacTiter-Glo luminescence, 24 h; shares compounds with TIM10 inh; hit rate 63% among 4,600;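 active = inhibition of yeast growth at or above a set limit in either of two replicates at 10 µM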;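 also: this counterscreen used the strain with wild-type TIM10; 0% = yeast with DMSO and 100% = medium wells lacking yeast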
Active calls of the source: *.

Results for CC(=O)Nc1nc2cc3c(cc2s1)OCCO3 ?
tim23-1 inh: 16.7; NLRP3 yeast inh: 5.6; TIM10 inh: -1.1; V-ATPase pHluor: 6.3; tim10-1 inh: 28.3; NALP1 inh: 15.1

What do the screens show for `Clc1ccc(Cn2ccc(-c3ccc4c(c3)OCO4)n2)cc1Cl`?
tim23-1 inh: 24.9; NLRP3 yeast inh: -24.7; TIM10 inh: 40.1*; V-ATPase pHluor: 2.7; tim10-1 inh: 25.9; NALP1 inh: -0.3; tim10 confirm: 40.0*

What do the screens show for `O=C(N/N=C\C=C\c1ccco1)c1cc(-c2ccc3ccccc3c2)n[nH]1`?
tim23-1 inh: 8.2; NLRP3 yeast inh: 4.8; TIM10 inh: 51.6*; V-ATPase pHluor: -1.9; tim10-1 inh: 15.6; NALP1 inh: 0.5; tim10 confirm: 39.9*

What do the screens show for `O=C1NC2(C=Cc3c(ccc4ccccc34)O2)Oc2ccccc21` (configuration not stated)?
tim23-1 inh: 34.4; NLRP3 yeast inh: -4.3; TIM10 inh: 41.2*; V-ATPase pHluor: -2.0; tim10-1 inh: 24.9; NALP1 inh: 22.3; tim10 confirm: 28.4

Results for O=C(Nc1ccc(N2CCN(C(=O)c3ccccc3)CC2)c(Cl)c1)c1ccco1 ?
tim23-1 inh: 22.4; NLRP3 yeast inh: 19.8; TIM10 inh: 44.7*; V-ATPase pHluor: -4.2; tim10-1 inh: 14.5; NALP1 inh: 8.6; tim10 confirm: 36.3*

How did CC(C)NC(=O)NC(=O)COc1c(F)c(F)cc(F)c1F do in these assays?
tim23-1 inh: 21.5; NLRP3 yeast inh: -16.3; TIM10 inh: 12.0; V-ATPase pHluor: -0.7; tim10-1 inh: 19.9; NALP1 inh: 14.5

Results for CCc1ccccc1NC(=O)CNC(=O)c1cc(C2CC2)nc2c1cnn2C(C)C ?
tim23-1 inh: 30.5; NLRP3 yeast inh: 5.9; TIM10 inh: -7.7; V-ATPase pHluor: -3.1; tim10-1 inh: 3.4

Results for COc1ccc(Sc2ccc(-c3nc4cnccn4c3NC3CCCCC3)cc2OC)cc1 ?
tim23-1 inh: 21.0; NLRP3 yeast inh: 16.9; TIM10 inh: 11.8; V-ATPase pHluor: -5.2; tim10-1 inh: 13.3

How did O=C(Cc1ccccc1F)Nc1nc(-c2cccs2)cs1 do in these assays?
tim23-1 inh: 27.8; NLRP3 yeast inh: 4.6; TIM10 inh: 47.3*; V-ATPase pHluor: 3.9; tim10-1 inh: 15.5; NALP1 inh: 14.9; tim10 confirm: -2.5

Results for Cc1cccc(CN2CCSc3sccc3C2=O)c1 ?
tim23-1 inh: 14.8; NLRP3 yeast inh: 37.7; TIM10 inh: -11.1; V-ATPase pHluor: -1.3; tim10-1 inh: 10.4; NALP1 inh: -9.5

How did COCCSc1nnc(NC(=O)c2ccco2)s1 do in these assays?
tim23-1 inh: 15.9; NLRP3 yeast inh: 18.4; TIM10 inh: 67.3*; V-ATPase pHluor: 8.6; tim10-1 inh: 6.1; NALP1 inh: 23.0; tim10 confirm: 12.1

What do the screens show for `COc1ccc(-c2oc3ncn(CCN4CCOCC4)c(=N)c3c2-c2ccc(OC)cc2)cc1`?
tim23-1 inh: 35.2; NLRP3 yeast inh: 11.3; TIM10 inh: 41.6*; V-ATPase pHluor: 7.0; tim10-1 inh: 36.8; NALP1 inh: 37.0; tim10 confirm: 19.2

What do the screens show for `O=C1CCc2cc(S(=O)(=O)N3CCC(C(=O)NC4CCCC4)CC3)ccc2N1`?
tim23-1 inh: -7.6; NLRP3 yeast inh: -11.6; TIM10 inh: -2.5; V-ATPase pHluor: -0.4; tim10-1 inh: -20.8; NALP1 inh: -8.4

How did COc1ccc2c(c1)C(C)=CC(C)(C)N2C(=O)CN1C(=O)CCC1=O do in these assays?
tim23-1 inh: 21.6; NLRP3 yeast inh: -3.0; TIM10 inh: 6.7; V-ATPase pHluor: 0.4; tim10-1 inh: 6.5; NALP1 inh: 5.2

How did S=C(NCc1ccco1)Nc1cc(-c2ccccc2)[nH]n1 do in these assays?
tim23-1 inh: 41.0; NLRP3 yeast inh: 16.9; TIM10 inh: 40.4*; V-ATPase pHluor: 1.2; tim10-1 inh: 32.8; NALP1 inh: 8.0; tim10 confirm: 31.2

How did Cc1cc(C)c(C(=O)Nc2ccc(S(=O)(=O)Nc3ccccn3)cc2)c(C)c1 do in these assays?
tim23-1 inh: 7.0; NLRP3 yeast inh: 7.4; TIM10 inh: -13.9; V-ATPase pHluor: -2.3; tim10-1 inh: 12.0; NALP1 inh: 28.4

What do the screens show for `CCCc1ccc(Oc2cn[nH]c2-c2ccc(O)c(C)c2O)cc1`?
tim23-1 inh: -276.8; NLRP3 yeast inh: 43.4; TIM10 inh: 71.4*; V-ATPase pHluor: 1.7; tim10-1 inh: -191.1; tim10 confirm: 70.8*

Results for CCN(CC)S(=O)(=O)c1ccc(NC(=O)C2COc3ccccc3O2)cc1 (configuration not stated) ?
tim23-1 inh: 36.2; NLRP3 yeast inh: -3.1; TIM10 inh: 40.2*; V-ATPase pHluor: -3.8; tim10-1 inh: 38.7; NALP1 inh: 23.5; tim10 confirm: 35.1*

How did COC(=O)[C@@H]1CC[C@H](C)[C@@H](c2ccc(C)cc2)N1C(=O)c1ccc(/C=N/OC[C@@H](O)[C@H]2O[C@@H]3OC(C)(C)O[C@@H]3[C@H]2O)cc1 do in these assays?
tim23-1 inh: 8.5; NLRP3 yeast inh: -5.6; TIM10 inh: 9.7; tim10-1 inh: 10.5; NALP1 inh: 11.6

What do the screens show for `COc1ccccc1OCCNC(=O)CCNC(=O)c1ccccc1OC`?
tim23-1 inh: 6.3; NLRP3 yeast inh: 11.6; TIM10 inh: 4.2; V-ATPase pHluor: -2.1; tim10-1 inh: -7.6

How did N/C(Cc1cccc2ccccc12)=N\OC(=O)Cc1cccs1 do in these assays?
tim23-1 inh: 35.1; NLRP3 yeast inh: 5.9; TIM10 inh: 49.1*; V-ATPase pHluor: -0.8; tim10-1 inh: 37.5; NALP1 inh: 27.6; tim10 confirm: 37.8*

How did CCCc1[nH]nc2c1C(c1ccccc1OC)C(C#N)=C(N)O2 (configuration not stated) do in these assays?
tim23-1 inh: 11.0; NLRP3 yeast inh: 4.3; TIM10 inh: 4.8; V-ATPase pHluor: 0.8; tim10-1 inh: 13.5; NALP1 inh: 1.5

Results for CCCCCn1c(CNC(=O)c2cccs2)nc2ccccc21 ?
tim23-1 inh: 32.6; NLRP3 yeast inh: 17.6; TIM10 inh: 32.2; V-ATPase pHluor: -2.4; tim10-1 inh: 36.9; NALP1 inh: -5.5

What do the screens show for `Cc1cc(C)nc(N2CCC(C(=O)N3CCN(c4cc(Cl)ccc4C)CC3)CC2)n1`?
tim23-1 inh: 33.0; NLRP3 yeast inh: 13.1; TIM10 inh: 46.8*; V-ATPase pHluor: -1.5; tim10-1 inh: 29.2; NALP1 inh: 4.4; tim10 confirm: 24.8

Results for CCNC(=S)N=Nc1c(O)[nH]c2ccc(C(C)C)cc12 ?
tim23-1 inh: 35.2; NLRP3 yeast inh: 25.5; TIM10 inh: 40.6*; V-ATPase pHluor: 2.4; tim10-1 inh: 31.9; NALP1 inh: 24.8; tim10 confirm: -19.5

How did Cc1ccc(NC(=O)CSc2nnc(NC(=O)CN3CCOCC3)s2)cc1 do in these assays?
tim23-1 inh: -0.6; NLRP3 yeast inh: -4.6; TIM10 inh: -3.8; V-ATPase pHluor: -7.2; tim10-1 inh: 25.8; NALP1 inh: 9.6
